Test results taken from the supplement of paper PMC10849652.
About 7,900 targets were measured; listed, in parts, are those with a hit and a random draw of the rest. About 0.6% of all pairs of compound and target were hits. A number with no mark means an inactive call.

What follows are targets tested with C1=CC=C2C(=C1)C3=NNC4=CC=CC(=C43)C2=O (assay: log2 fold change, soluble protein after heating vs DMSO (PISA); higher = thermal stabilisation; K562 cells, 10 uM, 30 min; active = over 0.2 and 3.5 SD of the protein, either way, in both replicates (recomputed)).
Outline: (§1)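 For each measurement, 10 μM compound was applied for 30 min to K562 cells at 2×10^6 cells/mL. Aliquots were heated for 3 min across 48°C-58°C, pooled, and extracted in PBS with 0.5% NP-40 at 4°C; the supernatant after 21,000xg for 90 min was soluble protein. This was quantified by TMTpro 16plex LC-MS/MS with channel sums equalised, and thermal stability was reported relative to control samples from duplicates, on a log2 fold-change scale.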

Chain of UniProt Q15366 (Q15366 whole entry, looked up): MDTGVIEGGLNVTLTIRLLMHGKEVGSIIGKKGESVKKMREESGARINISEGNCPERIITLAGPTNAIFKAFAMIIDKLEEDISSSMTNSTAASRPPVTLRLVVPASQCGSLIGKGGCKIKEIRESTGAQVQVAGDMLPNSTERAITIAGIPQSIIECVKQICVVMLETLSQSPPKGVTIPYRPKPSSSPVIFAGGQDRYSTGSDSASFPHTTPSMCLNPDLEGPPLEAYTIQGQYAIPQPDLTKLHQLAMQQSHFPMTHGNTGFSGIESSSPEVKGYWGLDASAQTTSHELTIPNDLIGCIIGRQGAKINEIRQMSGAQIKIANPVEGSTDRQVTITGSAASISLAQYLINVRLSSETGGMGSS
Chain of UniProt O00625 (O00625 whole entry, looked up): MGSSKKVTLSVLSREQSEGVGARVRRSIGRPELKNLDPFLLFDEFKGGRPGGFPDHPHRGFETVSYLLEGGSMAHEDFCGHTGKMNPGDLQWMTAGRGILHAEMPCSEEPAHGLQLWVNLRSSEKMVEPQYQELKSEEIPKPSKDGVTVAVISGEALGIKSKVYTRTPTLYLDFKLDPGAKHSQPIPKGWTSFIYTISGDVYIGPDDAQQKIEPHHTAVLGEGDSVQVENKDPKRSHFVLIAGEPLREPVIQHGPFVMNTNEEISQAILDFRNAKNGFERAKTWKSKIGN
Chain of UniProt Q9BTU6 (Q9BTU6 whole entry, looked up): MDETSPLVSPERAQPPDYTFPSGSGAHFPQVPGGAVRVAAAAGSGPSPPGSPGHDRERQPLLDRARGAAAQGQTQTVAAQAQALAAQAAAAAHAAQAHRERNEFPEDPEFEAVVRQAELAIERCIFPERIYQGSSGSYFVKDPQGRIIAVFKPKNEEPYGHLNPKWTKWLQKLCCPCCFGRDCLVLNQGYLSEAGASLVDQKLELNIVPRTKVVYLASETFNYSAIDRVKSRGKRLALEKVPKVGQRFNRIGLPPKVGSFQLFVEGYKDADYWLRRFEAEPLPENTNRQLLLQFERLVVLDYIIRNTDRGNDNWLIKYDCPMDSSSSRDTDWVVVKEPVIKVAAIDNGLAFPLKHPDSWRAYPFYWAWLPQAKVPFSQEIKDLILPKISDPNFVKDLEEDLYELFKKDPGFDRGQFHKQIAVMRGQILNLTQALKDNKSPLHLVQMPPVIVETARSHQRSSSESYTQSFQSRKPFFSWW
Chain of UniProt Q05655 (Q05655 whole entry, looked up): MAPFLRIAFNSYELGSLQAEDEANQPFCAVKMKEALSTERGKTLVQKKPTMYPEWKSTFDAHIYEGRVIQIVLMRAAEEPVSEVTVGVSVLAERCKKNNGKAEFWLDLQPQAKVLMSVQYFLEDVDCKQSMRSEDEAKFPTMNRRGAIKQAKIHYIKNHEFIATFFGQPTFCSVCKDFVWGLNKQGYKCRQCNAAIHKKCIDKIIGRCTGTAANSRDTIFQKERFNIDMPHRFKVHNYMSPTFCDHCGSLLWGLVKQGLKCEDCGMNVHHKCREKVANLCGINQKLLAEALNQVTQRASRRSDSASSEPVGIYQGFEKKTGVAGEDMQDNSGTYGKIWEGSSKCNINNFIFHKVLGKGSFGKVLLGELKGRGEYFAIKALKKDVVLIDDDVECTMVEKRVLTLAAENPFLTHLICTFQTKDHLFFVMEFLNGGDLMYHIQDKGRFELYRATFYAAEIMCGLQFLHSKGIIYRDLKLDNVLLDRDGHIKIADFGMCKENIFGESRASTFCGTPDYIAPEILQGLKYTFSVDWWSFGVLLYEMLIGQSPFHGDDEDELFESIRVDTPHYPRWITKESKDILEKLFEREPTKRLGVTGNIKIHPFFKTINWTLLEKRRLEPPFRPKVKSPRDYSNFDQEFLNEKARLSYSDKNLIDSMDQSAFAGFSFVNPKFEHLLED
Chain of UniProt O15162 (O15162 whole entry, looked up): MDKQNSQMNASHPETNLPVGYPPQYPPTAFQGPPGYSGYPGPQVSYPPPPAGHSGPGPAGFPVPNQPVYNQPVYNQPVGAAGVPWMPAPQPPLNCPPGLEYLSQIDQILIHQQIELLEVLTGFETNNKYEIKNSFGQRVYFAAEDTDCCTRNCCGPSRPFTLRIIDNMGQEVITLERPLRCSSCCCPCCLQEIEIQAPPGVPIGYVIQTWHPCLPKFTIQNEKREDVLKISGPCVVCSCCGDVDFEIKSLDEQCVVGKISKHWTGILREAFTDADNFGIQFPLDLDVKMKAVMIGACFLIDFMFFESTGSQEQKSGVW
Chain of UniProt P42338 (P42338 whole entry, looked up): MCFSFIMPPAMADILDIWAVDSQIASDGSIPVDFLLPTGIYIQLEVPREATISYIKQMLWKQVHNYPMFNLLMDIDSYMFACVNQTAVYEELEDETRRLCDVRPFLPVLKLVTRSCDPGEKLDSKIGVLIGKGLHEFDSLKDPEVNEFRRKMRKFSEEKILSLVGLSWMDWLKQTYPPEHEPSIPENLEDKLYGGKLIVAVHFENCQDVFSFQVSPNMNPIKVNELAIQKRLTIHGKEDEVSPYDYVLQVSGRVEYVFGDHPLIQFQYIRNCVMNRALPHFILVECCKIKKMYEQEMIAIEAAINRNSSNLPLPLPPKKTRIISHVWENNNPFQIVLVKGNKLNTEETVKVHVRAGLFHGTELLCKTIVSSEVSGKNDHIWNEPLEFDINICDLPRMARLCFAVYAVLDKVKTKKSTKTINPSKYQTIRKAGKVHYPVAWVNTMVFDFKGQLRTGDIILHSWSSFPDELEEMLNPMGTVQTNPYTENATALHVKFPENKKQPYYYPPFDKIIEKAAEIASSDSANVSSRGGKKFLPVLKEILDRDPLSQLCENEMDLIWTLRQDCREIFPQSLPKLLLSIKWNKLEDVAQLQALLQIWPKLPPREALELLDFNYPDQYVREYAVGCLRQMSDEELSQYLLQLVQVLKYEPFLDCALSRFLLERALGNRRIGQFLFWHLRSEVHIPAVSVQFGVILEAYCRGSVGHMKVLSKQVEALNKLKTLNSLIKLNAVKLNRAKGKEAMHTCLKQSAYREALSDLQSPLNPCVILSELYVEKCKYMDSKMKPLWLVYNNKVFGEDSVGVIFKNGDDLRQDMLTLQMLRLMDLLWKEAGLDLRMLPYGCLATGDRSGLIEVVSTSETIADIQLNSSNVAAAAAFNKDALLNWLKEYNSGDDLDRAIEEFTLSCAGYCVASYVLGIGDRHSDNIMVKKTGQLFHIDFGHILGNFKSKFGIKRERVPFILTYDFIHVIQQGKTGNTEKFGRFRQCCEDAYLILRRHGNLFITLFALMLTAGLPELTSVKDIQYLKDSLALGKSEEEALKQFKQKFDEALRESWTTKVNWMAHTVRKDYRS
Chain of UniProt P11498 (P11498 whole entry, looked up): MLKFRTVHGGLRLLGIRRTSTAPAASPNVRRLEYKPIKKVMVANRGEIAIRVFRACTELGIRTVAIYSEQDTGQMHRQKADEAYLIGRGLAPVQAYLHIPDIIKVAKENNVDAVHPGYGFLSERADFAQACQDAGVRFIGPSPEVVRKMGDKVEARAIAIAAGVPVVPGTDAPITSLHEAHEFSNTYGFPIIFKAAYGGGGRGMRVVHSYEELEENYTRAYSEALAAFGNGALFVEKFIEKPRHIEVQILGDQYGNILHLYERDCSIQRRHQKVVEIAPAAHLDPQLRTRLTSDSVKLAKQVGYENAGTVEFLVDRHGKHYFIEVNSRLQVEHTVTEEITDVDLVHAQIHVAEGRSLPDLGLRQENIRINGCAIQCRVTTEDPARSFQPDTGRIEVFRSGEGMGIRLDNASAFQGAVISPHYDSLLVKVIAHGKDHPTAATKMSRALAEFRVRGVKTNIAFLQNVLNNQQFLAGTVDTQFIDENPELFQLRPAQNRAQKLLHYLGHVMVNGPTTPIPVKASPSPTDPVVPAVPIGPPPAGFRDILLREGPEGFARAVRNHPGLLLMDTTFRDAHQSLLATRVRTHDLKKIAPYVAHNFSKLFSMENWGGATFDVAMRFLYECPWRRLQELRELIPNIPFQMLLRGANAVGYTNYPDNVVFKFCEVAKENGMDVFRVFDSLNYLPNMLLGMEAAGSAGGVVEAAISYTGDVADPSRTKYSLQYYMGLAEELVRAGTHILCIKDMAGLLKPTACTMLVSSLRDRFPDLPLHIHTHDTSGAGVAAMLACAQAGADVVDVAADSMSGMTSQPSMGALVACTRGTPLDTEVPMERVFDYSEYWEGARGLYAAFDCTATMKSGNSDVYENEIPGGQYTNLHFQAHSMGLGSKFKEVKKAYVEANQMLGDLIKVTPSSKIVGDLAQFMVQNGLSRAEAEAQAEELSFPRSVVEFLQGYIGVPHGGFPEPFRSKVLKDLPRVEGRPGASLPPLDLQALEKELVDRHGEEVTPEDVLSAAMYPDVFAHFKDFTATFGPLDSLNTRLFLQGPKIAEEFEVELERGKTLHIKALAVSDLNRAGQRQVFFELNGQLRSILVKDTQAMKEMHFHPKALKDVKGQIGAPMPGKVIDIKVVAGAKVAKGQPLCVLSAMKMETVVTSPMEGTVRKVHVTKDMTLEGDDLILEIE
Chain of UniProt O96013 (O96013 whole entry, looked up): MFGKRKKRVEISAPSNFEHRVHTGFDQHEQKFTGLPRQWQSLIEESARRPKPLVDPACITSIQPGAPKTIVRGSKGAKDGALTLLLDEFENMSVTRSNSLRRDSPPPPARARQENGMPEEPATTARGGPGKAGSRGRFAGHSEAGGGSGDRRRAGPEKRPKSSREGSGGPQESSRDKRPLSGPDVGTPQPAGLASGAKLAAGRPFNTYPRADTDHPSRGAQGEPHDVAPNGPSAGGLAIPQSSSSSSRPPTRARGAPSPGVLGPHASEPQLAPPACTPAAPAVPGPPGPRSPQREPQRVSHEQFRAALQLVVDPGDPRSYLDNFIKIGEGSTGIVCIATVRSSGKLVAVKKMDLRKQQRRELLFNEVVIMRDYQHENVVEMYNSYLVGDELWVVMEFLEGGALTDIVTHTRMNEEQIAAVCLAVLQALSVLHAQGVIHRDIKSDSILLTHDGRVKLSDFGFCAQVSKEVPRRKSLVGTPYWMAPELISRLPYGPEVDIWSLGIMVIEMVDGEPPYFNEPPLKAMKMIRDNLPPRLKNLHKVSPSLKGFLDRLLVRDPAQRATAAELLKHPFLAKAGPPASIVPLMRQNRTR

| Target | log2 fold change |
| --- | --- |
| PTPA (UniProt Q15257) | 0.029 |
| PLSCR1 (UniProt O15162) | -0.04 |
| POLR2M (UniProt P0CAP2) | -0.009 |
| PEX11B (UniProt O96011) | -0.012 |
| PSMD1 (UniProt Q99460) | 0.034 |
| PLCB3 (UniProt Q01970) | 0.034 |
| PRKCD (UniProt Q05655) | -0.008 |
| PIR (UniProt O00625) | 0.225 (active) |
| PFDN1 (UniProt O60925) | 0.047 |
| POLR3B (UniProt Q9NW08) | -0.018 |
| PPP2R5E (UniProt Q16537) | 0.054 |
| PRPF40A (UniProt O75400) | -0.135 |
| PC (UniProt P11498) | 0.031 |
| PCBP2 isoform 3 (UniProt Q15366) | 0.017 |
| PNN (UniProt Q9H307) | -0.11 |
| PTTG1 (UniProt O95997) | -0.045 |
| POLR2K (UniProt P53803) | -0.105 |
| PAK4 (UniProt O96013) | -0.013 |

| Target | log2 fold change |
| --- | --- |
| PRPF38A (UniProt Q8NAV1) | -0.08 |
| PRKACA (UniProt P17612) | -0.025 |
| POLR3K (UniProt Q9Y2Y1) | -0.056 |
| PRKAR1B (UniProt P31321) | 0.102 |
| PRPF3 (UniProt O43395) | 0 |
| PLCL1 (UniProt Q15111) | 0.051 |
| PI4K2A (UniProt Q9BTU6) | 0.01 |
| PELP1 (UniProt Q8IZL8) | -0.053 |
| PDE12 (UniProt Q6L8Q7) | 0.054 |
| PRKAA1 isoform 2 (UniProt Q13131) | -0.051 |
| PDE4A (UniProt P27815) | -0.01 |
| PDCD6IP (UniProt Q8WUM4) | 0.043 |
| PCBP1 (UniProt Q15365) | 0.031 |
| PRKAG1 isoform 3 (UniProt P54619) | -0.015 |
| PPP6R1 (UniProt Q9UPN7) | -0.039 |
| PIK3CB (UniProt P42338) | 0.014 |
| PIK3C3 (UniProt Q8NEB9) | 0.048 |
| PIP4K2A (UniProt P48426) | 0.076 |

These targets were tested with C1CCN(C1)C(=O)NC2=CC=CC(=C2)NC3=NC=C(C(=N3)NCCC4=CN=CN4)Br in the same assay as above.
Outline: as §1

| Target | log2 fold change |
| --- | --- |
| PTPA (UniProt Q15257) | -0.037 |
| PLSCR1 (UniProt O15162) | -0.008 |
| POLR2M (UniProt P0CAP2) | 0.017 |
| PEX11B (UniProt O96011) | -0.097 |
| PSMD1 (UniProt Q99460) | 0.001 |
| PLCB3 (UniProt Q01970) | -0.057 |
| PRKCD (UniProt Q05655) | 0.009 |
| PIR (UniProt O00625) | -0.053 |
| PFDN1 (UniProt O60925) | -0.091 |
| POLR3B (UniProt Q9NW08) | 0.194 |
| PPP2R5E (UniProt Q16537) | -0.013 |
| PRPF40A (UniProt O75400) | -0.129 |
| PC (UniProt P11498) | -0.022 |
| PCBP2 isoform 3 (UniProt Q15366) | -0.039 |
| PTTG1 (UniProt O95997) | -0.024 |
| POLR2K (UniProt P53803) | 0.005 |
| PAK4 (UniProt O96013) | 0.062 |
| PRPF38A (UniProt Q8NAV1) | 0.008 |

| Target | log2 fold change |
| --- | --- |
| PRKACA (UniProt P17612) | -0.142 |
| POLR3K (UniProt Q9Y2Y1) | -0.006 |
| PRKAR1B (UniProt P31321) | 0.086 |
| PRPF3 (UniProt O43395) | -0.07 |
| PLCL1 (UniProt Q15111) | 0 |
| PI4K2A (UniProt Q9BTU6) | -0.002 |
| PELP1 (UniProt Q8IZL8) | -0.041 |
| PDE12 (UniProt Q6L8Q7) | -0.04 |
| PRKAA1 isoform 2 (UniProt Q13131) | -0.034 |
| PDE4A (UniProt P27815) | 0.023 |
| PDCD6IP (UniProt Q8WUM4) | -0.095 |
| PCBP1 (UniProt Q15365) | -0.034 |
| PRKAG1 isoform 3 (UniProt P54619) | -0.007 |
| PPP6R1 (UniProt Q9UPN7) | -0.014 |
| PIK3CB (UniProt P42338) | -0.016 |
| PIK3C3 (UniProt Q8NEB9) | -0.024 |
| PIP4K2A (UniProt P48426) | 0.162 |
